Rab9 prom act: Rab9 promoter activation; Huh7 Rab9 promoter-luciferase reporter, luminescence, 24 h; Potency, µM (series often up to 9.22 µM), hits mostly activators; hit rate 2.8% among 320,000; AID 485297; note: nearly all actives have a fitted effect of over 60% in size
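Luciferase signal after 10 min detection reagent at ambient indicates Rab9 promoter upregulation; stably transfected Huh7 cells were treated 24 h with compound in DMSO at 37 °C, 5% CO2.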
NPC1 prom act: NPC1 promoter activation | Huh7 NPC1 promoter luciferase reporter, 24 h | Potency, µM (highest dose often 9.22 µM), most hits filed as activators | hit rate 2.4% among 320,000; note: nearly all actives have a fitted effect of over 60% in size
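Readout is luciferase luminescence, reflecting NPC1 promoter activation in stably transfected Huh7 cells after 24 h compound exposure at 37 °C in reduced-serum medium with 10% FBS.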
SMN2 splice up: increases expression of the SMN2 splice variant; HEK293 SMN2-luciferase splicing reporter, luminescence, 30-36 h; Potency, µM (series often up to 46.1 µM), actives largely listed as activators; hit rate 2.8% among 210,000; note: nearly all actives have a fitted effect of over 55% in size
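qHTS luciferase splicing reporter: luminescence rises when SMN2 exon 7 is included in transfected HEK293 cells. Compound exposure lasted 30-36 h at 37C, with 4.5 mM final sodium butyrate as control, followed by a ONE-Glo read.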
FLuc modulator: inhibits or activates purified firefly luciferase, miR-21 counter-screen. P08659. purified FLuc, Km substrates, luminescence inhibition. Potency, µM (doses to about 57.5 µM), usual class: inhibitors. hit rate 6.9% among 360,000. AID 588342; note: nearly all actives have a fitted effect of over 55% in size
Target sequence (P08659 whole entry, looked up): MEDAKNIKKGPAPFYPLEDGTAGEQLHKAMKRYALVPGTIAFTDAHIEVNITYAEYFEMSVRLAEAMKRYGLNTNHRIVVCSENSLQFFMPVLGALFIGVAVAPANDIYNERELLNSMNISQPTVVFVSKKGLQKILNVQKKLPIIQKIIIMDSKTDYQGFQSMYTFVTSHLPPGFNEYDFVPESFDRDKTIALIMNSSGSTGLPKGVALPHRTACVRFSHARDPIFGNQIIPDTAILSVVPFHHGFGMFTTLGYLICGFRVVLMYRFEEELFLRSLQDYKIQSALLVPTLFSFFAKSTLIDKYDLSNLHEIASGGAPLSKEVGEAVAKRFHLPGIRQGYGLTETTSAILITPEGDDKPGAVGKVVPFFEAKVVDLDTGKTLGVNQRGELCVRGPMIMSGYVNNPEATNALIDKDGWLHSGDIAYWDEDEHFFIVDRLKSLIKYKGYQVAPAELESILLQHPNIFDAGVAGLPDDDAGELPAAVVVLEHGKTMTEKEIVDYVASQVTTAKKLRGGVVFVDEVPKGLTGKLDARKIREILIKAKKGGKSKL
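Biochemical qHTS of compounds, final roughly 60 µM downward over six points, against 10 nM purified firefly luciferase using Km concentrations of substrates (10 uM D-luciferin, 10 uM ATP) in Tris acetate pH 7.5 buffer; luminescence output.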
Luc counter: Kinase-Glo luciferase inhibition (counter-screen); Q27757; Kinase-Glo luciferase, ATP luminescence, 8 min; Potency, µM (series often up to 38.3 µM), hits mostly inhibitors; hit rate 0.28% among 200,000; note: nearly all actives have a fitted effect of over 60% in size
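Compound is pinned into ATP-containing buffer (10 uM ATP, imidazole pH 7.2, 7 mM MgCl2). Kinase-Glo luciferase reagent is then added. Light output is recorded following an 8-min room-temperature incubation.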
ELG1 genotoxic: genotoxicity induction in ELG1-luciferase HEK293T cells; hit rate 1.3% among 330,000; AID 504466; HEK293T ELG1-luciferase reporter, luminescence, 16 h; Potency, µM (doses to about 46 µM), usual class: activators; note: nearly all actives have a fitted effect of over 60% in size
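Step 1: seed 2,000 HEK293T ELG1-luciferase cells per well. Step 2: add compound or DMSO, incubate 16 hr at 37 °C. Step 3: ONE-Glo, 30 min at room temperature, read luminescence.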
Hits are given with their value; 0 = inactive; ? = inconclusive; - = no result shown; [ ] = remark or other dose. Hits are enriched below; roughly 7.3% of the tested compounds scored in any of these assays. Calls come from the whole dose curve; as a rule, active = well fitted curve in the direction sought with a large enough effect; inconclusive = small, poorly fitted or top-dose-only effect, or another doubt; inactive = no such curve, though single readings can be large; an effect the other way counts as inactive or inconclusive.

SMILES	Rab9 prom act	NPC1 prom act	SMN2 splice up	FLuc modulator	Luc counter	ELG1 genotoxic
CC(C)(C)c1cc2nc(N)nc(N)n2n1	0	0	-	0	-	0
CCOC1=C/C(=C/c2c(N)n3nc(-c4ccccc4)sc3nc2=O)C=CC1=O	0	0	0	?	0	0
O=C(c1cc(-c2ccc(Cl)cc2)on1)N1CCN(c2ccc(F)cc2)CC1	0	0	-	0	-	0
CCOc1ccc(Nc2cc(C)c3ccccc3n2)cc1	?	0	-	17µM	-	0
COc1ccc(-c2cc(-c3ccccc3O)[nH]n2)cc1OC	4µM	?	?	2.4µM	0	21µM
CCN1CCN(CCCNC(=O)CNC(=O)c2nn(-c3ccc(OC)cc3)c(=O)c3ccccc23)CC1	0	0	-	0	-	0
Clc1ccc(Cn2c(/C=C/c3ccco3)nc3ccccc32)cc1	3.5µM	?	0	11µM	0	0
CCOc1ccc(/C(O)=C2/C(=O)C(=O)N(c3cc(C)on3)C2c2ccc(C(=O)OC)cc2)cc1 (centres undefined)	0	0	0	0	0	0
COCC1CCN(C(=O)c2cc(COc3cc(C)c(Cl)c(C)c3)on2)C1 (centres undefined)	4.47µM	?	-	16.9µM	-	0[9.26 µM]
COc1cc(OC)c(C(=O)/C=C/c2ccc(OCc3ccccc3)c(OC)c2)c(OC)c1	0	0	-	0	-	0
CC(=O)n1cc(/C=N/NC(=O)c2ccccc2O)c2ccccc21	?	0	-	9.5µM	-	0
COc1cc(O)c2c(=O)cc(-c3ccccc3)oc2c1	0	?	-	?	0	?
COCCSc1nnc(NC(=O)C(C)(C)C)s1	?	?	-	15µM	0	0
CCCc1cc(=O)oc2cc(C)cc(OC(=O)c3ccco3)c12	0	0	0	0	0	0
Brc1ccc(-c2ncc(-c3ccccc3)cn2)cc1	0.71µM	0.5µM	7.9µM	0.43µM	0	0.82µM
COC(=O)c1c(C)[nH]c(C(C)=O)c1C	0	0	0	0	0	0
O=C(/C=C/c1ccccc1)N1CCCN(C(=O)/C=C/c2ccccc2)CC1	0	0	0	?	0	0
CNC(=S)N/N=C/c1c(C)nn(-c2cccc(Cl)c2)c1Cl	0	0	0	0	0	0
COc1cccc(C(=O)OCC(=O)c2c[nH]c3ccccc23)c1OC	?	0	-	9.5µM	-	0
O=C(N/N=C/c1cccc(O)c1)N/N=C/c1cccc(O)c1	0	0	-	5.36µM	-	0
CCN(CC(=O)Nc1ccc2c(c1)OCCO2)C(=O)/C=C/c1ccc(OC)c(OC)c1	0	0	-	0	-	0
O=C(CSc1nc2c(sc3ccccc32)c(=O)n1CCCN1CCOCC1)NC1CCCC1	0	0	0	0	0	0
Cc1scc(C(=O)N/N=C/c2ccc([N+](=O)[O-])o2)c1C	0	0	-	0	-	0
Cc1ccc(/C=C/C(=O)NC(=S)Nc2ccc(S(=O)(=O)Nc3cc(C)on3)cc2)cc1	0	0	-	9.5µM	-	0
COc1ccc(-c2cc3nc(C)cc(NCCO)n3n2)cc1	?	0	0	10.7µM	0	0
SMILES	Rab9 prom act	NPC1 prom act	SMN2 splice up	FLuc modulator	Luc counter	ELG1 genotoxic
CCOc1ccc2nc(SCC(=O)Nc3ccc4c(c3)OCCO4)[nH]c2c1	0	0	0	17µM	0	0
CCOC(=O)CNC(=O)c1ccc2[nH]c3ccccc3c2c1	0	0	0	17µM	0	0
COc1ccc(/C=N/NC(=O)c2nonc2N)cc1OC	0	0	-	?	-	0
Cc1cccc(N(C)C(=O)c2cc3cc4ccc(C)cc4nc3o2)c1	0	0	8.9µM	15µM	0	21µM
COc1ccc(CCNC(=O)CCCn2c(=O)[nH]c3cc(OC)c(OC)cc3c2=O)cc1OC	0	0	0	0	0	0
CCOC(=O)N1CCC(c2cc(=O)n3[nH]c(-c4ccccc4)cc3n2)CC1	0	0	0	0	0	0
CC1(C)NC(=O)N(CCCCOc2ccc3ccccc3c2Cl)C1=O	0	?	0	21µM	0	?
O=C(COC(=O)[C@@H]1CC(O)CN1S(=O)(=O)c1ccc(Cl)c(Cl)c1)NC(=O)NCc1ccccc1 (some centres undefined)	-	-	-	-	-	0
COc1ccc(N=Cc2nc(-c3ccccc3)oc2OC(=O)c2ccccc2)cc1	?	0	0	10.7µM	0	?
COc1ccccc1NC(=O)NC1(C(=O)N2CCCCCC2)CCCCC1	0	0	0	0	0	0

High-throughput results: PubChem, National Center for Advancing Translational Sciences (NCATS)
